Most compounds without a hit are left out; they make up all but 6.5% or so of the library.
Vaccinia mCherry: vaccinia inhibition (mCherry reporter); Vaccinia virus mCherry reporter infection, fluorescence; Potency, µM (series often up to 36.5 µM), for inactives: top-dose activity change, negative = inhibition, actives largely listed as inhibitors; 310,000 compounds, 0.63% hits; AID 720579; calls by dose curve; tested in A549 cells; further: potency means the concentration at half of the fitted maximal effect; nearly all actives have a fitted effect of over 35% in size
Marburg entry inh: Marburg virus entry inhibition; Marburg virus pseudotyped entry inhibition, cell reporter; Potency, µM (highest dose often 37.8 µM), for the others: top-dose activity change, negative = inhibition, actives largely listed as inhibitors; 300,000 compounds, 1.8% hits; AID 540276; calls by dose curve; tested in HEK293 cells; further: potency means the concentration at half of the fitted maximal effect
VACV Venus inh: vaccinia inhibition (Venus reporter); Potency, µM (doses to about 36.5 µM), without a hit: top-dose activity change, negative = inhibition, usual class: inhibitors; 330,000 compounds, 0.46% hits; AID 720580; Vaccinia virus Venus reporter expression, fluorescence; calls by dose curve; tested in A549 cells; further: potency means the concentration at half of the fitted maximal effect; nearly all actives have a fitted effect of over 30% in size
LASV entry inh: Lassa virus entry inhibition; Potency, µM (doses to about 37.9 µM), without a hit: top-dose activity change, negative = inhibition, actives largely listed as inhibitors; Lassa virus pseudotype entry inhibition, cell reporter; 300,000 compounds, 1.2% hits; calls by dose curve; tested in HEK293 cells; further: potency means the concentration at half of the fitted maximal effect; nearly all actives have a fitted effect of over 50% in size
HCMV antiviral: blocks human cytomegalovirus replication; HFF cells, HCMV-luciferase reporter, 72 h; hits give low values; activity change, negative = inhibition, % at 57.5 µM; AID 1259415; 410,000 compounds, 4.5% hits; in the data active means activity change below about -60%; inconclusive means no clear call, values can overlap the other calls; inactive means above about -39%
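Two compound doses tested in HFFs infected with HCMV-luciferase, MOI 1 PFU/cell, 72 h at 37C. Lysate luminescence read with OneGlo; data normalized against buffer-only and 10uM Salinomycin inhibitor controls.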
FMDV inh: foot and mouth disease virus antiviral activity | FMDV antiviral cell-based qHTS | Potency, µM (top dose mostly 57.9 µM), for inactives: at the top dose activity change, negative = inhibition, most hits filed as inhibitors | 410,000 compounds, 1.2% hits; calls by dose curve; tested in HEK293T cells; further: read-out not given here; potency means the concentration at half of the fitted maximal effect; nearly all actives have a fitted effect of over 45% in size
An asterisk follows results filed as active; [ ] = dose if it differs, or a comment. On the % scale 0 is the no-effect control and ±100 the full control effect.

For O=C1CCCCN1CCC(=O)N1CCOc2ccc(C(O)C3CCCCC3)cc2C1 (stereo not given) the results were Vaccinia mCherry -11%, VACV Venus inh -8% and FMDV inh -13%.
Screening Nc1cc(S(=O)(=O)Nc2ccc(Cl)cc2)ccc1N1CCOCC1 returned Vaccinia mCherry inconclusive, Marburg entry inh inconclusive, VACV Venus inh -13%, LASV entry inh inconclusive, HCMV antiviral -72* and FMDV inh -9%.
`CC1CCN(C(=O)CCCOc2ccc(Cl)cc2)CC1` gave Vaccinia mCherry -22%, Marburg entry inh 2%, VACV Venus inh -19%, LASV entry inh -23%, HCMV antiviral inconclusive and FMDV inh 21%.
`O=C(CCl)Nc1cccn2ncnc12` gave Marburg entry inh inconclusive, VACV Venus inh 7.9µM*, LASV entry inh inconclusive, HCMV antiviral -60* and FMDV inh -9%.
Cc1cccc2cc(-c3ccccc3)c(-c3ccccc3)c[n+]12 was read as Vaccinia mCherry 0%, Marburg entry inh inconclusive, VACV Venus inh -15%, LASV entry inh 11µM*, HCMV antiviral -97* and FMDV inh inconclusive.
CCc1nc2cc(C(=O)NC3CCOC(C)(C)C3)cc(NC(=O)c3ccccc3OC)c2n1C (stereo not given) was read as Vaccinia mCherry -24%, VACV Venus inh -11% and FMDV inh 1%.
Cc1nn2c(Nc3ccc(F)cc3)c3c(nc2c1-c1ccccc1)CCC3 was read as Vaccinia mCherry -15%, Marburg entry inh -1%, VACV Venus inh -7%, LASV entry inh -3%, HCMV antiviral -36 and FMDV inh -16%.
For O=C(COC(=O)C1=Cc2ccccc2OC1)NCc1ccccc1 the results were Vaccinia mCherry -16%, Marburg entry inh 26%, VACV Venus inh -13%, LASV entry inh -19%, HCMV antiviral -12 and FMDV inh -8%.
Cc1cc(OCCCn2c(CCNC(=O)C3CCCCC3)nc3ccccc32)ccc1Cl was read as Vaccinia mCherry -7%[7.34 µM], Marburg entry inh inconclusive, VACV Venus inh -11%[7.34 µM], LASV entry inh -25%[46.1 µM], HCMV antiviral -73* and FMDV inh -4%.
Cc1ccc(Cl)cc1NS(=O)(=O)c1ccc2oc(=O)c3ncn(C)c3c2c1 was read as Vaccinia mCherry inactive, VACV Venus inh -9%, LASV entry inh -15%[46.1 µM], HCMV antiviral 29 and FMDV inh -15%.
Screening CC(C)CC(=O)NC(c1cccs1)c1ccc2cccnc2c1O (stereo not given) returned Vaccinia mCherry 6.3µM*, Marburg entry inh 10µM*, VACV Venus inh inconclusive, LASV entry inh inconclusive and FMDV inh 8%.
Screening CCOC(=O)C1CCCN(C(=S)Nc2ccc(OC)cc2)C1 (stereo not given) returned HCMV antiviral -67* and FMDV inh -1%.
CN1C[C@H](CNC(=O)OCc2ccccc2)C[C@H]2c3cccc4c3c(cn4C)C[C@@H]21 was read as Marburg entry inh inconclusive and FMDV inh -17%.
`Cc1ccc(N2CCn3c2nc2c3c(=O)n(C/C=C/c3ccccc3)c(=O)n2C)cc1C` gave Vaccinia mCherry -20%, VACV Venus inh -13%, LASV entry inh -2%[46.1 µM], HCMV antiviral 6 and FMDV inh 5%.
For COC(=O)[C@@]12Cc3ccccc3[C@H]1C[C@H](C)[C@@H](C)N2C(=O)C(F)(F)F the results were Marburg entry inh 3%[14.2 µM].
CCCCn1c(=O)c(C(=O)Nc2ccccn2)c(O)c2ccccc21 was read as HCMV antiviral -78* and FMDV inh -16%.
Screening Cc1cc(OCCCSc2nc(-c3ccc(C(C)(C)C)cc3)nc3cc(=O)[nH]n23)ccc1Cl returned Vaccinia mCherry -5%[7.34 µM], VACV Venus inh -14%[7.34 µM], LASV entry inh -8%[46.1 µM], HCMV antiviral -64* and FMDV inh -16%.
For CCOC(=O)c1ccc(NC(=O)Nc2ccc(Cl)cn2)cc1 the results were Vaccinia mCherry inactive, Marburg entry inh 12%[46.1 µM], VACV Venus inh -13%, LASV entry inh -2%, HCMV antiviral -2 and FMDV inh -15%.
For C=Cn1ccnc1P(=S)(c1ccccc1)c1nccn1C=C the results were Vaccinia mCherry -9%, Marburg entry inh 1%[46.1 µM], VACV Venus inh -1%, LASV entry inh 6%, HCMV antiviral -25 and FMDV inh 2%.
O=C1NC(=O)C2(CCCc3ccc(N(CCCl)CCCl)cc32)N1 (stereo not given) was read as Vaccinia mCherry -28%, Marburg entry inh inconclusive, VACV Venus inh -15%, LASV entry inh inconclusive, HCMV antiviral -81* and FMDV inh -23%.
Screening CC[N+]1=C(C)C(C)(C)c2cc(C)ccc21 returned Vaccinia mCherry 78%, VACV Venus inh 270%, HCMV antiviral -94* and FMDV inh inconclusive.
Screening Cc1ccc(SCCN2CCC(NC(=O)OCc3ccccc3)CCC2=O)cc1 (stereo not given) returned Vaccinia mCherry -27%, VACV Venus inh -11%, HCMV antiviral 15 and FMDV inh -16%.
CCn1cc(C(=O)NCc2ccccc2)c(=O)c2cc(F)c(N3CCN(C(=O)c4ccco4)CC3)cc21 was read as Marburg entry inh inconclusive, VACV Venus inh inconclusive, LASV entry inh inconclusive, HCMV antiviral -82* and FMDV inh 20µM*.
CCOc1ccc(N2C(=O)/C(=C\c3cccs3)C(=O)NC2=S)cc1 was read as Vaccinia mCherry 32%, Marburg entry inh -29%[46.1 µM], VACV Venus inh 92%, LASV entry inh 3%, HCMV antiviral 38 and FMDV inh -92%.
Cc1ccc(S(=O)(=O)Nc2ccc3nc(C)sc3c2)cc1 was read as Marburg entry inh inconclusive, VACV Venus inh inconclusive, LASV entry inh inconclusive and FMDV inh -16%.
For C=CCN(CC=C)C(=O)c1cc2ccccc2c(=O)o1 the results were Vaccinia mCherry inactive, Marburg entry inh -3%, VACV Venus inh -15%, LASV entry inh 13%, HCMV antiviral -63* and FMDV inh -22%.
Screening Cc1ccc(C)c(N2CCN(CCCNC(=O)c3cnn(-c4ccccc4Cl)c3C3CCN(C(=O)OC(C)(C)C)CC3)CC2)c1 returned Vaccinia mCherry inconclusive, VACV Venus inh inconclusive, LASV entry inh inconclusive, HCMV antiviral -105* and FMDV inh inconclusive.
Screening O=c1c(-c2ccc(O)cc2)coc2cc(O)cc(O)c12 returned Vaccinia mCherry 11µM*, Marburg entry inh inconclusive, VACV Venus inh inconclusive, LASV entry inh inconclusive, HCMV antiviral 72 and FMDV inh 30%.
Cn1c(COc2ccccc2Br)nc2ccccc21 was read as HCMV antiviral 67 and FMDV inh 54%.
